# A549 tox-1: Nrf2 qHTS screen for inhibitors: counterscreen for cytotoxicity; A549 ARE-Fluc cells, CellTiter-Fluor viability, 18-24 h; Potency, µM (highest dose often 46 µM), without a hit: top-dose activity change, negative = cytotoxicity, usual class: inhibitors; actives 0.16% (n = 390,000); also: % is scaled to controls: 0 for no effect and ±100 for the full control effect
#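 A549 ARE-Fluc cells in 5% FBS OPTI-MEM, 5000 cells/well, rested 2 h then exposed to compounds in concentration-response for 18-24 h at 37 °C. Viability by CellTiter-Fluor fluorescence (Ex 405/Em 525) after 30 min; luciferase luminescence (BugLite, 15 min, RT) read afterwards.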
# Nrf2 inh: Nrf2 qHTS screen for inhibitors; A549 ARE-Fluc reporter, luciferase luminescence, 18-24 h; Potency, µM (series often up to 46 µM), for inactives: top-dose activity change, negative = inhibition, most hits filed as inhibitors; actives 2.1% (n = 360,000); AID 504444, 2011; also: % is scaled to controls: 0 for no effect and ±100 for the full control effect; nearly all actives have a fitted effect of over 60% in size
#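 Concentration-response testing used A549 ARE_Fluc cells at 5000 cells/well. Following an 18-24 h compound incubation, viability was read by fluorescence (Ex 405/Em 525) and luciferase output by luminescence.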
# ELG1 DNA repair: qHTS screen for small molecules that inhibit ELG1-dependent DNA repair in human embryonic kidney (HEK293T) cells expressing luciferase-tagged ELG1; Potency, µM (series often up to 46.1 µM), inactives show at the top dose activity change, negative = inhibition, usual class: inhibitors; actives 2.3% (n = 330,000); HEK293T ELG1-luciferase reporter, luminescence, 16 h; DNA damage induced by 5-fluorouridine; also: % is scaled to controls: 0 for no effect and ±100 for the full control effect; nearly all actives have a fitted effect of over 55% in size
#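 Overnight (16 hr) co-exposure of 2,000 cells/well to 5-fluorouridine and compound at 37 °C preceded detection. Luciferase was quantified via ONE-Glo luminescence; loss of signal denotes inhibition.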
# Nrf2 activator: qHTS of Nrf2 Activators; AREc32 ARE-luciferase reporter (MCF7-derived line), luminescence, 24 h; Potency, µM (highest dose often 46.1 µM), for the others: top-dose activation, most hits filed as activators; actives 0.31% (n = 410,000); AID 624171, 2012; also: % of control where 0% means no effect; nearly all actives have a fitted effect of over 65% in size
#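 Nrf2 activation is followed as ARE-luciferase induction in the AREc32 line after one day of compound treatment; luminescence is read with Steady-Glo.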
# FLuc enzyme inh: Nrf2 qHTS screen for inhibitors: Purified Fluc Biochemical Counterscreen for Hit Validation | shares compounds with Nrf2 inh | purified firefly luciferase, luminescence inhibition | Potency, µM (series often up to 57.5 µM), without a hit: at the top dose activity change, negative = inhibition, most hits filed as inhibitors | actives 4% (n = 1,400) | AID 720522, 2013; also: % is scaled to controls: 0 for no effect and ±100 for the full control effect; nearly all actives have a fitted effect of over 65% in size
# Target sequence (P08659 whole entry, looked up): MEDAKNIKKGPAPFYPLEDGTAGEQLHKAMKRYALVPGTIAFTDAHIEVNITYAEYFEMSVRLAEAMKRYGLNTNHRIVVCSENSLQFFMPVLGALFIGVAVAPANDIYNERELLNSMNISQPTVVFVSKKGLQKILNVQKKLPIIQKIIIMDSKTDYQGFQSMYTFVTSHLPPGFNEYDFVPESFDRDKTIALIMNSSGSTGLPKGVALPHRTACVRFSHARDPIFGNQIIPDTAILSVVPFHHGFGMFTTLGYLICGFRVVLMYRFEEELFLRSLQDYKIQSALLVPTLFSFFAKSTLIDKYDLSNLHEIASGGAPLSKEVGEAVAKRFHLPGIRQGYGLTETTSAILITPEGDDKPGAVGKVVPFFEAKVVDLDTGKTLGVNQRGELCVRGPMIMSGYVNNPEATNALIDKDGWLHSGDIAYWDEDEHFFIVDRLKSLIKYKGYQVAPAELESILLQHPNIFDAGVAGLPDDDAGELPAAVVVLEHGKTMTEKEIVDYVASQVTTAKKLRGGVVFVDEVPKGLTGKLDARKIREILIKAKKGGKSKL
# A549 tox-2: Nrf2 qHTS screen for inhibitors: A549 ARE-Fluc Cytotoxicity Counterscreen for Hit Validation; shares compounds with Nrf2 inh; A549 ARE-Fluc cells, cytotoxicity counterscreen; Potency, µM (doses to about 46.1 µM), without a hit: top-dose activity change, negative = cytotoxicity, usual class: inhibitors; actives 2% (n = 1,400);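 also: cells exposed to compounds for 18 to 24 hours; % is scaled to controls: 0 for no effect and ±100 for the full control effect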
# Nrf2 ARE inh: Nrf2 qHTS screen for inhibitors: Nrf2 A549 ARE-Fluc Confirmation Assay for Hit Validation. shares compounds with Nrf2 inh. Potency, µM (titrated, usually from 46.1 µM), inactives show top-dose activity change, negative = inhibition, usual class: inhibitors. actives 74% (n = 1,400). A549 ARE-firefly luciferase reporter, luminescence. AID 720524, 2013; also: % is scaled to controls: 0 for no effect and ±100 for the full control effect; nearly all actives have a fitted effect of over 65% in size
# The depositor's hits bear a star; ? = inconclusive; . = no result given. This is a sample that favours compounds with a hit; in the whole collection about 3.7% have one here. Calls follow the shape of the dose curve; as a rule, active = well fitted curve in the direction sought with a large enough effect; inconclusive = small, poorly fitted or top-dose-only effect, or another doubt; inactive = no such curve, though single readings can be large; an effect the other way counts as inactive or inconclusive. Potency is read from the fitted curve at half-maximal effect.
SMILES,A549 tox-1,Nrf2 inh,ELG1 DNA repair,Nrf2 activator,FLuc enzyme inh,A549 tox-2,Nrf2 ARE inh
O=C1NC2C(=CC(O)C(O)C2O)c2cc3c(c(O)c21)OCO3 (configuration not stated),?,0.26µM*,.,-2%,1%,?,.
C[C@H]1C[C@@H](C)C(=O)[C@@H]([C@H](O)CC2CC(=O)NC(=O)C2)C1,?,0.41µM*,0.52µM*,-2%,0%,-27%,13µM*
COc1ccccc1C1Nc2ccccc2-n2c(-c3ccccc3)c3c(=O)n(C)c(=O)n(C)c3c21 (configuration not stated),8%,?,.,7%,.,.,.
COc1cccc(NC(=O)CCc2nc(-c3ccc(C(C)(C)C)cc3)no2)c1,-3%,0.26µM*,.,-4%,2.4µM*,-5%,0.92µM*
COc1ccc(S(=O)(=O)N(C)C[C@H]2Oc3c(NC(=O)NC4CCCCC4)cccc3C(=O)N([C@H](C)CO)C[C@@H]2C)cc1,-19%,-22%,?,4%,.,.,.
CC(=O)[C@H]1CCC2C3CC[C@H]4C[C@@H](O)CC[C@]4(C)C3CC[C@@]21C (some centres not stated),11%,11%,-5%,0%,.,.,.
CC1OC(OC2C=C3CCC4C(CCC5(C)C(c6ccc(=O)oc6)CCC45O)C3(C)CC2)C(O)C(OC2OC(CO)C(O)C(O)C2O)C1O (configuration not stated),?,0.073µM*,.,-2%,2%,?,0.0082µM*
CC(C)(C)c1cc(C=C(C#N)C#N)cc(C(C)(C)C)c1O,?,0.65µM*,-29%,0%,-3%,?,1.3µM*
CCN(CC)C1=NC(=[N+](CC)CC)c2ccccc21,?,2.1µM*,-11%,0%,4%,-24%,4.6µM*
COc1ccc(CCNC2CCCCC2)cc1,-10%,-6%,-13%,-1%,.,.,.
COC(=O)c1c(NC(=O)C2CC=CCC2C(=O)O)sc2c1CCCCC2 (configuration not stated),-3%,9%,?,2%,.,.,.
O=c1[nH]c2ccccc2n1C1CCN(Cc2ccc(-c3[nH]c4cc5ncnc5cc4nc3-c3ccccc3)cc2)CC1,.,.,.,0%,.,.,.
CC(C)(O)/C=C/C(=O)[C@](C)(O)C1[C@H](O)C[C@@]2(C)C3CC=C4C(C[C@H](O)[C@@H](O)C4(C)C)[C@]3(C)C(=O)C[C@]12C (some centres not stated),?,0.41µM*,?,13%,1%,?,1.3µM*
COc1ccc(-n2c(/C=C\c3ccccc3F)nc3ccccc3c2=O)c(OC)c1,-3%,.,.,2%,.,.,.
CCCCc1nn2c(=O)cc(COC(=O)Cc3ccccc3)nc2s1,1%,14%,.,0%,.,.,.
CC(=O)OC1CC(OC2C(O)CC(OC3C(O)CC(OC4CCC5(C)C(CCC6C5CCC5(C)C(C7=CC(=O)OC7)C(O)CC65O)C4)OC3C)OC2C)OC(C)C1OC1OC(CO)C(O)C(O)C1O (configuration not stated),?,0.33µM*,.,-3%,4%,?,0.29µM*
CCCCNS(=O)(=O)c1ccc(OCC(=O)N2CCN(Cc3ccc4c(c3)OCO4)CC2)cc1,?,4.6µM*,-8%,-1%,4%,-4%,?
O=C(CSc1nnc(NC(=O)c2cccc(F)c2)s1)NCc1ccco1,-1%,19%,?,?,.,.,.
CC(=O)OC1CC2(O)C3CCC4CC(O)CCC4(C)C3CCC2(C)C1C1=CC(=O)OC1 (configuration not stated),?,0.065µM*,.,-2%,2%,?,0.058µM*
COc1ccc(-c2nc(CN3C(=O)CN=C(c4ccccc4)c4ccccc43)c(C)o2)cc1,-11%,-14%,.,-3%,.,.,.
CC(=O)N1c2ccc(S(=O)(=O)N3CCCC(C(=O)Nc4cc(C)cc(C)c4)C3)cc2CC1C (configuration not stated),14%,?,?,4%,.,.,.
CC(=O)O[C@H]1CC[C@@]2(C)C(=CC[C@@H]3[C@@H]2CC[C@]2(C)C(=O)CC[C@@H]32)C1,-1%,-5%,0%,0%,.,.,.
CCc1ccc(-c2nc(CSCC(=O)N3CCN(c4ccc(F)cc4)CC3)c(C)o2)cc1,-20%,7.3µM*,.,0%,-14%,-7%,.
CC1(C)CC(=O)C2=C(C1)OC(N)=C([N+](=O)[O-])C2c1ccc(C#N)s1 (configuration not stated),19%,-2%,4%,?,.,.,.
O=c1c2ccccc2nc(/C=C\c2ccccc2F)n1-c1ccc(O)cc1,-4%,.,.,-1%,.,.,.
SMILES,A549 tox-1,Nrf2 inh,ELG1 DNA repair,Nrf2 activator,FLuc enzyme inh,A549 tox-2,Nrf2 ARE inh
CCN(CC)C(=O)c1ccc(NC(=O)c2cccc(S(=O)(=O)N3CCN(Cc4ccccc4)CC3)c2)cc1,?,2.1µM*,?,0%,0%,-8%,8.2µM*
COc1ccc(-c2nc(CSCC(=O)N3CCC4(CC3)OCCO4)c(C)o2)cc1OC,.,-12%,?,4%,.,.,.
COc1ccc(-c2nc(CSCC(=O)N3CCN(c4ccc(F)cc4)CC3)c(C)o2)cc1,-8%,3.3µM*,.,0%,-12%,-24%,7.3µM*
CC(=O)O[C@H]1CC[C@]2(C=O)C3CC[C@]4(C)[C@@H](C5=CC(=O)OC5)CC[C@]4(O)C3CC[C@]2(O)C1 (some centres not stated),-25%,0.26µM*,.,.,4%,?,0.37µM*
CCOC(=O)[C@]12Cc3cc4ccccc4cc3[C@H]1N(Cc1ccccc1)C(=O)c1cc(OC)ccc12,.,.,.,-4%,.,.,.
Cc1cccc2sc(NC(=O)c3cccn(Cc4ccccc4)c3=O)nc12,-2%,.,.,21%,.,.,.
O=C1NC2C(O)C(O)C(O)C(O)C2c2cc3c(c(O)c21)OCO3 (configuration not stated),1.2µM*,0.92µM*,.,-2%,3%,?,1.3µM*
